# What was measured:
# [1] = target: Tyrosine-protein kinase SYK (Homo sapiens) (UniProt P43405); conditions: at 10 µM
# [2] = target: T1, Mitogen-activated protein kinase kinase kinase 7 (Homo sapiens) (UniProt O43318); conditions: at 1 µM
# T1 sequence (whole entry): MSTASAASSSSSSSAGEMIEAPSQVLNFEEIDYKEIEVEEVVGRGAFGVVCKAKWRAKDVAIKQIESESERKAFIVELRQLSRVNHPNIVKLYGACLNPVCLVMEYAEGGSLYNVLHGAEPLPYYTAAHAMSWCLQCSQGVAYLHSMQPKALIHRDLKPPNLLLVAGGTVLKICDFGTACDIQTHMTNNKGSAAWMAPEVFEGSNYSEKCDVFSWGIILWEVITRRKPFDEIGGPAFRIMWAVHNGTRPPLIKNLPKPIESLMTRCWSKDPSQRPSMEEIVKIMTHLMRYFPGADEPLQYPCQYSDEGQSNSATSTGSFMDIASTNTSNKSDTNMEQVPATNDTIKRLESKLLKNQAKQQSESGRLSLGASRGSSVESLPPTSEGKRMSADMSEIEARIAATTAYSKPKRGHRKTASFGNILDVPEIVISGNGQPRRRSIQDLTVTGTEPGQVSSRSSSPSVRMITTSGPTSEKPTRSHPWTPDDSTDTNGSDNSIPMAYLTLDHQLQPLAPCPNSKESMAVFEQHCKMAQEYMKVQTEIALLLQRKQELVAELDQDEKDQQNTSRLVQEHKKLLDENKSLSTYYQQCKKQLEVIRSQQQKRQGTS
# [3] = target: T1, Mitogen-activated protein kinase kinase kinase 7 (Homo sapiens); conditions: at 10 µM
# [4] = target: T2, Serine/threonine-protein kinase TAO1 (Homo sapiens) (UniProt Q7L7X3); conditions: at 1 µM
# T2 sequence (whole entry): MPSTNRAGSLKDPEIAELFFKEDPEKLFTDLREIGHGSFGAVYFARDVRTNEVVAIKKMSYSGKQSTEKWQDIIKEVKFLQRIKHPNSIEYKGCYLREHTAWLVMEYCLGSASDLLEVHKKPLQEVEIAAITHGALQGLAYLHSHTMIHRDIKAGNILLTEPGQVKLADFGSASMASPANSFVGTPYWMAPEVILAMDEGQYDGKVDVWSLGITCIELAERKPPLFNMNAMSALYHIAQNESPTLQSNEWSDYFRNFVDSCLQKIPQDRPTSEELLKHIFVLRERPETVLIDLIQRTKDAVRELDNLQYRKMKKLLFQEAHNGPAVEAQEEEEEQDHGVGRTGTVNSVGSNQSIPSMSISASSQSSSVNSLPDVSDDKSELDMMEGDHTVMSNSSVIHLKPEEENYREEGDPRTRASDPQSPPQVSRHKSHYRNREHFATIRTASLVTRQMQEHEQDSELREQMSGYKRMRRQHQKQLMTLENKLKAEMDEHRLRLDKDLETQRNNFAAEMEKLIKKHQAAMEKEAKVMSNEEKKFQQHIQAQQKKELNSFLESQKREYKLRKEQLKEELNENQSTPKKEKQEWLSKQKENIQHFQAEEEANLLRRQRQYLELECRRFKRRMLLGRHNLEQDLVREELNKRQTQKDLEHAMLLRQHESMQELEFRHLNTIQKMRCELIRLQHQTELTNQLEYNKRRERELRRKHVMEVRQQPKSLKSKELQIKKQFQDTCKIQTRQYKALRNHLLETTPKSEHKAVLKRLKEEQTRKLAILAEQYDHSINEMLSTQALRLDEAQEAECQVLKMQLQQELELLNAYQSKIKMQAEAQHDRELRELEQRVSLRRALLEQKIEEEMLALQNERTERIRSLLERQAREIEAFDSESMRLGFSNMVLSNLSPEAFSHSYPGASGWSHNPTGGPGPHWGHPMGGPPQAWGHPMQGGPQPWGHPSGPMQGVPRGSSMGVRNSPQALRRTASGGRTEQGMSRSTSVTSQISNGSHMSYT
# [5] = target: T2, Serine/threonine-protein kinase TAO1 (Homo sapiens); conditions: at 10 µM
# [6] = target: T3, Serine/threonine-protein kinase TAO2 (Homo sapiens) (UniProt Q9UL54); conditions: at 1 µM
# T3 sequence (whole entry): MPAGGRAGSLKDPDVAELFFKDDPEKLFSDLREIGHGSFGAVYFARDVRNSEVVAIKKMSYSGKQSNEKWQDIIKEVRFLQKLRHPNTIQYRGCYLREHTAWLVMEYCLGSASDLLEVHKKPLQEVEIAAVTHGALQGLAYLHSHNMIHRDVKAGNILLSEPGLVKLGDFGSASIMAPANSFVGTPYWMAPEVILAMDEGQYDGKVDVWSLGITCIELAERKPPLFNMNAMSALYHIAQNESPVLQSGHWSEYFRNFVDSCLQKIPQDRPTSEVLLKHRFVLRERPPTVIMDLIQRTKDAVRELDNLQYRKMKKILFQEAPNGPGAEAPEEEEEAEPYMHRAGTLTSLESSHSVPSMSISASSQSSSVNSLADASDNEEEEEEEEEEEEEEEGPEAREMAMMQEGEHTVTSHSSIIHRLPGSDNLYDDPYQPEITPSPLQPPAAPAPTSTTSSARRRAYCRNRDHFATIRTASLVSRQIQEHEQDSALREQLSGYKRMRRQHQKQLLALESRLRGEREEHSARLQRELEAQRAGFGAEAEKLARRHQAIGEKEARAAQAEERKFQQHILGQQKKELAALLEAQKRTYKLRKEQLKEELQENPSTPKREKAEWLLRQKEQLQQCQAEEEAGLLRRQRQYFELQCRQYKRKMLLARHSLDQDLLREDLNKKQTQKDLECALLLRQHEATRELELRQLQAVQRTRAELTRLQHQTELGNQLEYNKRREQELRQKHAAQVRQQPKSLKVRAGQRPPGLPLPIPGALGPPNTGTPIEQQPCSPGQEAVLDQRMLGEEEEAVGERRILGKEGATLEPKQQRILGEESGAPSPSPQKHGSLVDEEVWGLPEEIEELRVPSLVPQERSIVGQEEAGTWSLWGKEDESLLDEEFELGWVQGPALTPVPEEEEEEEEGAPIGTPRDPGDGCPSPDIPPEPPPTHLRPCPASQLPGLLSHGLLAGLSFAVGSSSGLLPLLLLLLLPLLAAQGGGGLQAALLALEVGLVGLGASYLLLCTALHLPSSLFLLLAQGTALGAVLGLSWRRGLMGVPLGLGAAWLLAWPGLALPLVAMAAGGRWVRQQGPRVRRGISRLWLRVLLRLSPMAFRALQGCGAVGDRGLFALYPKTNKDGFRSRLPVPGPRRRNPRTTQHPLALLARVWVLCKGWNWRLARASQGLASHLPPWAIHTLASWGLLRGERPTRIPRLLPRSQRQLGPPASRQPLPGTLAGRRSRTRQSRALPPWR
# [7] = target: T3, Serine/threonine-protein kinase TAO2 (Homo sapiens); conditions: at 10 µM
# [8] = target: T4, Serine/threonine-protein kinase TAO3 (Homo sapiens) (UniProt Q9H2K8); conditions: at 1 µM
# T4 sequence (whole entry): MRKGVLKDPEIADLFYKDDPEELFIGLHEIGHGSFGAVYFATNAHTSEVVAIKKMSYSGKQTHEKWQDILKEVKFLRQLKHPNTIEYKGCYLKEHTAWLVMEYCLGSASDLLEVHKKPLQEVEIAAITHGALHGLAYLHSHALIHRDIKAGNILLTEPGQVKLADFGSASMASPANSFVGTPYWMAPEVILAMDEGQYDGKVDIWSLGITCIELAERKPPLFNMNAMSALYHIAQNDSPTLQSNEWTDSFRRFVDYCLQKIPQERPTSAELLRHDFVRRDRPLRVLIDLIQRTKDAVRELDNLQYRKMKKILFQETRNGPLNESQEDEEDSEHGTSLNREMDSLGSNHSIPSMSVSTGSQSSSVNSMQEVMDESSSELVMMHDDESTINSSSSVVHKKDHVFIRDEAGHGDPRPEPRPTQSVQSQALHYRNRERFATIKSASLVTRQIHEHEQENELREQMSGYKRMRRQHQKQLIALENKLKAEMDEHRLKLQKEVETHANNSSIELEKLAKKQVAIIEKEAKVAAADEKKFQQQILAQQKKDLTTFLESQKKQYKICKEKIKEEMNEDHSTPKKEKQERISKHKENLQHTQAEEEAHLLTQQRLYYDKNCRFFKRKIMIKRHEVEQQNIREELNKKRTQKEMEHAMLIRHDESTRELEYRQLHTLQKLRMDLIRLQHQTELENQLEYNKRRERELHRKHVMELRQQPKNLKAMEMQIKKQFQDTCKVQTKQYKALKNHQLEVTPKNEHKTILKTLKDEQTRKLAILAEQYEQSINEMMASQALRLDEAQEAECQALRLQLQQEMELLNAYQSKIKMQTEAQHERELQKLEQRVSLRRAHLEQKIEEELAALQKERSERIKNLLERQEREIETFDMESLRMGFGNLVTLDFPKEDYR
# [9] = target: T4, Serine/threonine-protein kinase TAO3 (Homo sapiens); conditions: at 10 µM
# [10] = target: T5, Serine/threonine-protein kinase TBK1 (Homo sapiens) (UniProt Q9UHD2); conditions: at 1 µM
# T5 sequence (whole entry): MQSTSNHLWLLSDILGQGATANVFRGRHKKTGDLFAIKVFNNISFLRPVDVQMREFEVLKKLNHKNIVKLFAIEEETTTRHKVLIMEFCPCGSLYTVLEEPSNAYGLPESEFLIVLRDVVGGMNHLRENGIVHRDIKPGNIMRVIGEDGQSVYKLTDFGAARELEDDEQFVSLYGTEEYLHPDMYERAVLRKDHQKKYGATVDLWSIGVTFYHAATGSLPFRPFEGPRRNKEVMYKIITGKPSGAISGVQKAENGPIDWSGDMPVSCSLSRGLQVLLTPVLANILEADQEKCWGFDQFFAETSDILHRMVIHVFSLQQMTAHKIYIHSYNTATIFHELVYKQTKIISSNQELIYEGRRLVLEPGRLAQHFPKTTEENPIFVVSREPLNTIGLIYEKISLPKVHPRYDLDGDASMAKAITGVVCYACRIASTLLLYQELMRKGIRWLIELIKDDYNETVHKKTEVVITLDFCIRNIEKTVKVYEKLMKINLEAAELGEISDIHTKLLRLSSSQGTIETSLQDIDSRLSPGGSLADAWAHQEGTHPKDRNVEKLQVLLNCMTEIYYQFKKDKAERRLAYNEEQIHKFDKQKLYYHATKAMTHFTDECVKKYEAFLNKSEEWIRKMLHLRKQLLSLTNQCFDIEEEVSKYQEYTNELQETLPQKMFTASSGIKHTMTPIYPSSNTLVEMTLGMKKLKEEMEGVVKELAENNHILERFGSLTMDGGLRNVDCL
smiles,measurement,setting,value
CC#CC(=O)Nc1cc2c(Nc3ccc(F)c(Cl)c3)ncnc2cn1,residual activity,[1],87%
same,residual activity,[2],91%
same,residual activity,[3],96%
same,residual activity,[4],104%
same,residual activity,[5],89%
same,residual activity,[6],97%
same,residual activity,[7],80%
same,residual activity,[8],96%
same,residual activity,[9],95%
same,residual activity,[10],78%
